# From PubChem BioAssay (EPA / NIEHS)
# Values joined by “and” are separate entries in the source; they are usually repeats but may differ in a detail not shown here. Equal values may be shown once. Results filed as inconclusive are left out. Some structures have more than one record in an assay (separate samples or runs), and their calls can disagree. Active and inactive are the calls of the source. Rule for the calls, unless noted: active = hit-call score of the fitted dose curve at least 0.9, where 1 is the maximum; inactive = score below 0.9.
# Experiments:
# [1] = target: Transcription factor Sp1 (Homo sapiens) (UniProt P08047); experiment: ATG_Sp1_CIS: Attagene CIS-FACTORIAL HepG2 Assay for human Specificity Protein 1 (Sp1) (AID 2282961); conditions: HepG2 Sp1 cis-reporter transcription, actives raise or lower the signal
# Transcription factor Sp1 (Homo sapiens), sequence (P08047 whole entry, looked up): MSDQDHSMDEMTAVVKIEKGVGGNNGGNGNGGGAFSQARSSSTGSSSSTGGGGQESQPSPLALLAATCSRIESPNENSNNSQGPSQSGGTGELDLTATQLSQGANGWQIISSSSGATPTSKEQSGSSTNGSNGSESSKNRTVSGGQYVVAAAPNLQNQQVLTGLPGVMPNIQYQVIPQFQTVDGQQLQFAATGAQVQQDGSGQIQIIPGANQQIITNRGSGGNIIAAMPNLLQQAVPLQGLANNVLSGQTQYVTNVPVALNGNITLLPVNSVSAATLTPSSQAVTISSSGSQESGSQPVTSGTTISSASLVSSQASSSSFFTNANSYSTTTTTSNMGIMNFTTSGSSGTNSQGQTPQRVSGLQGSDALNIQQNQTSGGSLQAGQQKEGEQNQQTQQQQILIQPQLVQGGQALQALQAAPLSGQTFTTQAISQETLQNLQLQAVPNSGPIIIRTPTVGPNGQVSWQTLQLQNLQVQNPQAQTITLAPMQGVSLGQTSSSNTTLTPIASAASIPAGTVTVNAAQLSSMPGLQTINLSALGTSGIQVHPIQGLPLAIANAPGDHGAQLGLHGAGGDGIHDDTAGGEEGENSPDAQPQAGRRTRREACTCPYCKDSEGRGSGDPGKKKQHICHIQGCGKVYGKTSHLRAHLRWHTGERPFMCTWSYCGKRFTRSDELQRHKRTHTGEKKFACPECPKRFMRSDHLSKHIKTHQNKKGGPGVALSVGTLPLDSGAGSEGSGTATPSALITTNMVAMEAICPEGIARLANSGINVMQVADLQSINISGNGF
# How it was run: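 After transient transfection of HepG2 cells with cis-promoter reporter units and 24 h chemical treatment, reporter transcripts were quantified by RT-PCR and capillary electrophoresis fluorescence. Gain- and loss-of-signal fitted against DMSO.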
# [2] = ATG_SREBP_CIS: Attagene CIS-FACTORIAL HepG2 Assay for human Sterol Regulatory Element Binding (SREBP) (AID 2282962); conditions: HepG2 Attagene cis-factorial SREBP reporter, mRNA; actives raise or lower the signal
# How it was run: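 Endogenous SREBP activity read as cis-element-driven reporter transcript in transiently transfected HepG2, 24 h post-dosing; quantified via RT-PCR plus capillary electrophoresis of fluorescent fragments. Gain or loss of signal fitted relative to DMSO baseline.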
# [3] = target: Signal transducer and activator of transcription 3 (Homo sapiens) (UniProt P40763); experiment: ATG_STAT3_CIS: Attagene CIS-FACTORIAL HepG2 Assay for human Signal Transducer and Activator of Transcription 3 (STAT3) (AID 2282963); conditions: HepG2, Attagene cis-factorial STAT3 reporter transcription; actives raise or lower the signal
# Signal transducer and activator of transcription 3 (Homo sapiens), sequence (P40763 whole entry, looked up, the tested form may be a part): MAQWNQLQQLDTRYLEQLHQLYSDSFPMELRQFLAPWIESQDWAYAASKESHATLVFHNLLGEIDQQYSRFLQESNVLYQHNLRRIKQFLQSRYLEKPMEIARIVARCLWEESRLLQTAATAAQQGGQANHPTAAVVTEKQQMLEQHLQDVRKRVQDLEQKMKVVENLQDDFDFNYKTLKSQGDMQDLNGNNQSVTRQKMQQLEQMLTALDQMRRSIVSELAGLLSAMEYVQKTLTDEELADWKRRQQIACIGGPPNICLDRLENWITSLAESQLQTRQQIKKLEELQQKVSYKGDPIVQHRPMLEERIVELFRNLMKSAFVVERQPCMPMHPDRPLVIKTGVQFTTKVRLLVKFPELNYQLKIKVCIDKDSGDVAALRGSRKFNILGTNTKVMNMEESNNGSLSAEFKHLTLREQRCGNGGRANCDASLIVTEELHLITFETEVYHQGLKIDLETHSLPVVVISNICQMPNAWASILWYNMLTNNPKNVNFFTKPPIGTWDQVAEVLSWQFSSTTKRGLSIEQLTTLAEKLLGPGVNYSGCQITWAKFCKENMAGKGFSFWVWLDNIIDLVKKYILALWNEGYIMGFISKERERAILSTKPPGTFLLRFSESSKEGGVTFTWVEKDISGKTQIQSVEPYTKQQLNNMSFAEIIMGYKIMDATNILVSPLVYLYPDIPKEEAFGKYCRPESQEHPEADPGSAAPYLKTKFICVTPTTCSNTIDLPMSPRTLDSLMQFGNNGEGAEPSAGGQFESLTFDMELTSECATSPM
# How it was run: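 Readout: fluorescent reporter mRNA fragments resolved by capillary electrophoresis. Setup: HepG2 transfected with MRTUs reporting endogenous transcription-factor activity, dosed 24 h. Gain or loss of signal fitted bidirectionally against DMSO control.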
# [4] = ATG_TA_CIS: Attagene CIS-FACTORIAL HepG2 Assay for human TA Basal Promoter (AID 2282964); conditions: HepG2 Attagene CIS-factorial TA basal promoter reporter; actives raise or lower the signal
# How it was run: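 HepG2 cells transiently transfected with multiple reporter units under cis promoter elements, reporting endogenous transcription factor activity; this endpoint tracks the TA basal promoter as background control. Reporter mRNA after 24 h dosing measured by RT-PCR/capillary electrophoresis; bidirectional fits versus DMSO.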
# [5] = ATG_TCF_b_cat_CIS: Attagene CIS-FACTORIAL HepG2 Assay for human T-Cell-Factor with beta-catenin (TCF/b-cat) (AID 2282965); conditions: HepG2 TCF/beta-catenin cis-reporter transcription, actives raise or lower the signal
# How it was run: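 HepG2, transient MRTU transfection, cis-element-driven reporters (endogenous TFs). 24 h compound exposure. Readout: reporter mRNA by RT-PCR + 6-FAM primer extension, HpaI digest, capillary electrophoresis. Gain/loss fit vs DMSO baseline.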
# [6] = ATG_TAL_CIS: Attagene CIS-FACTORIAL HepG2 Assay for human TAL Basal Promoter (AID 2282966); conditions: HepG2 Attagene cis-factorial TAL promoter reporter; actives raise or lower the signal;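 note: background control endpoint measuring basal TAL promoter reporter mRNA not a specific factor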
# How it was run: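 After 24 hours of chemical exposure, transfected HepG2 cells yielded RNA that was converted to 6-FAM-labelled, HpaI-digested reporter fragments for capillary electrophoresis. Values derive from bidirectional fitting against DMSO controls.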
# [7] = ATG_TGFb_CIS: Attagene CIS-FACTORIAL HepG2 Assay for human Transforming Growth Factor (TGF) (AID 2282967); conditions: HepG2 Attagene CIS TGFb reporter, mRNA transcription; actives raise or lower the signal
# How it was run: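 HepG2 cells transiently transfected with cis-promoter-driven multiple reporter units measure endogenous TF activity; reporter mRNA quantified at 24 h by RT-PCR, FAM labeling, HpaI digestion and capillary electrophoresis. Bidirectional fit vs DMSO.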
# [8] = ATG_VDRE_CIS: Attagene CIS-FACTORIAL HepG2 Assay for human Vitamin D Receptor Element (VDRE) (AID 2282968); conditions: HepG2 VDRE cis-reporter transcription, actives raise or lower the signal
# How it was run: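 Transient MRTU transfection of HepG2, 24 h compound exposure. Readout: reporter transcripts via RT-PCR and capillary electrophoresis, fluorescence. Bidirectional fit vs DMSO.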
# [9] = target: Nuclear receptor subfamily 1 group I member 3 (Homo sapiens) (UniProt Q14994); experiment: ATG_CAR_TRANS: Attagene TRANS-FACTORIAL HepG2 Assay for human Constitutive Androstane Receptor (CAR) (AID 2282969; active = hit-call score of the fitted dose curve at least 0.9, where 1 is the maximum;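 note: activators raise reporter mRNA above DMSO so AC50 marks induction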); conditions: HepG2 Attagene TRANS-FACTORIAL CAR reporter
# Nuclear receptor subfamily 1 group I member 3 (Homo sapiens), sequence (Q14994 whole entry, looked up, the tested form may be a part): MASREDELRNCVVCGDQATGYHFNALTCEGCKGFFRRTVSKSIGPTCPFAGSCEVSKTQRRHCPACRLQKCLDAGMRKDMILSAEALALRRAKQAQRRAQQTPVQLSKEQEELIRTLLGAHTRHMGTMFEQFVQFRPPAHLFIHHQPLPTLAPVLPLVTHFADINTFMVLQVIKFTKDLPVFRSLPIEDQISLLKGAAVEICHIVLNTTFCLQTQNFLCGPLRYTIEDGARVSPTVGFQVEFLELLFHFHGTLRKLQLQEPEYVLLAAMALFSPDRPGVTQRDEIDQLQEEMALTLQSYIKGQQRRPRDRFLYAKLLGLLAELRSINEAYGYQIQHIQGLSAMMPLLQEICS
# How it was run: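 Transiently transfected HepG2, multiplex TRANS reporters (CAR-Gal4 chimera driving GAL4-UAS reporter). 24 h dosing. Readout: reporter transcript by RT-PCR + capillary electrophoresis, fluorescence intensity; positive direction vs DMSO.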
# [10] = target: Estrogen receptor (Homo sapiens) (UniProt P03372); experiment: ATG_ERa_TRANS: Attagene TRANS-FACTORIAL HepG2 Assay for human Estrogen Receptor alpha (ERa) (AID 2282970; active = hit-call score of the fitted dose curve at least 0.9, where 1 is the maximum); conditions: HepG2 Attagene TRANS ERa GAL4 reporter, mRNA
# Estrogen receptor (Homo sapiens), sequence (P03372 whole entry, looked up, the tested form may be a part): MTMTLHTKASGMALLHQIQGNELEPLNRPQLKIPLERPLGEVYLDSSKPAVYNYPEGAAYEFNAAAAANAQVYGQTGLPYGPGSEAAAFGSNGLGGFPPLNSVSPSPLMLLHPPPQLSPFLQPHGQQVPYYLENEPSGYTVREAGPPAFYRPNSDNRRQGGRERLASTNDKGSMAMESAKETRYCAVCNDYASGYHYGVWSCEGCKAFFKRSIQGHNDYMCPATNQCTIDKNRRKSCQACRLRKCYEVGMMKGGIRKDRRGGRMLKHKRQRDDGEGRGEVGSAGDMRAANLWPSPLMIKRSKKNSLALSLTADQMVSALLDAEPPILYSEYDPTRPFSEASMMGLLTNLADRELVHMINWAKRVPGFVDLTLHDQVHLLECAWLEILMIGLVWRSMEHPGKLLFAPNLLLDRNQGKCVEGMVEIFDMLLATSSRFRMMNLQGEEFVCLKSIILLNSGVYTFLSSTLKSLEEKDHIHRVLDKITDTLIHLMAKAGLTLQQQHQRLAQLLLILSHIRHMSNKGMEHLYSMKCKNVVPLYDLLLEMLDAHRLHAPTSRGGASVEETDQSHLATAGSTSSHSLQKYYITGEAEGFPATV
# How it was run: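 Liver-derived HepG2 cells expressing chimeric nuclear receptor-Gal4 proteins from transient transfection were exposed for 24 hours. Gain of reporter mRNA signal versus DMSO, read by capillary electrophoresis of FAM-labelled PCR products, was recorded.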
compound,measurement,setting,value
O=c1[nH]c(=O)[nH]c(=O)[nH]1,outcome,[1],inactive
same,outcome,[2],inactive
same,outcome,[3],inactive
same,outcome,[4],inactive
same,outcome,[5],inactive
same,outcome,[6],inactive
same,outcome,[7],inactive
same,outcome,[8],inactive
same,outcome,[9],inactive
C[C@]12CC[C@H](O)CC1=CC[C@@H]1[C@@H]2CC[C@]2(C)C(=O)CC[C@@H]12,outcome,[1],inactive
same,outcome,[2],inactive
same,outcome,[3],inactive
same,outcome,[4],inactive
same,outcome,[5],inactive
same,outcome,[6],inactive
same,outcome,[7],inactive
same,outcome,[8],inactive
ClC1=C(Cl)[C@]2(Cl)[C@H]3[C@H]([C@H]4C=C[C@H]3C4)[C@@]1(Cl)C2(Cl)Cl,outcome,[1],inactive
same,outcome,[2],inactive
same,outcome,[3],inactive
same,outcome,[4],inactive
same,outcome,[5],inactive
same,outcome,[6],inactive
same,outcome,[7],inactive
same,outcome,[8],inactive
same,outcome,[9],inactive
same,AC50,[10],8.38 µM (active)
C=CC(=O)OCCCCCC(C)C,outcome,[1],inactive
same,outcome,[2],inactive
same,outcome,[3],inactive
same,outcome,[4],inactive
same,outcome,[5],inactive
same,outcome,[6],inactive
same,outcome,[7],inactive
same,outcome,[8],inactive
CCOC(=O)CP(=O)(OCC)OCC,outcome,[1],inactive
same,outcome,[2],inactive
same,outcome,[3],inactive
same,outcome,[4],inactive
same,outcome,[5],inactive
same,outcome,[6],inactive
same,outcome,[7],inactive
CC(C#N)CCC#N (stereo not drawn),outcome,[1],inactive
same,outcome,[2],inactive
same,outcome,[3],inactive
same,outcome,[4],inactive
same,outcome,[5],inactive
same,outcome,[6],inactive
same,outcome,[7],inactive
same,outcome,[8],inactive
CN(CCCC(=O)c1cccnc1)N=O,outcome,[1],inactive
same,outcome,[2],inactive
same,outcome,[3],inactive
same,outcome,[4],inactive
same,outcome,[5],inactive
same,outcome,[6],inactive
same,outcome,[7],inactive
same,outcome,[8],inactive
same,outcome,[9],inactive
COc1cc(-c2ccc(N)c(OC)c2)ccc1N,AC50,[1],19.8 µM (active)
same,outcome,[1],inactive
same,AC50,[2],7.03 µM (active) and 39.9 µM (active)
same,outcome,[3],inactive
same,outcome,[4],inactive
same,outcome,[6],inactive
same,outcome,[7],inactive
same,AC50,[8],27.8 µM (active) and 31 µM (active)
same,outcome,[9],inactive
O=C(O)C(Cl)(Cl)Cl,outcome,[1],inactive
same,outcome,[2],inactive
same,outcome,[3],inactive
same,outcome,[4],inactive
same,outcome,[5],inactive
same,outcome,[6],inactive
same,outcome,[7],inactive
same,outcome,[8],inactive
COc1ccc(C=O)cc1,outcome,[1],inactive
same,outcome,[2],inactive
same,outcome,[3],inactive
same,outcome,[4],inactive
same,outcome,[5],inactive
same,outcome,[6],inactive
same,outcome,[7],inactive
same,outcome,[8],inactive
same,outcome,[9],inactive
same,outcome,[10],inactive
COc1ccc(OC)c(C=O)c1,outcome,[1],inactive
same,outcome,[2],inactive
same,outcome,[3],inactive
same,outcome,[4],inactive
same,outcome,[5],inactive
same,outcome,[6],inactive
same,outcome,[7],inactive
same,outcome,[8],inactive
O=[N+]([O-])c1ccc(O)c([N+](=O)[O-])c1,outcome,[1],inactive
same,outcome,[2],inactive
same,outcome,[3],inactive
same,outcome,[4],inactive
same,outcome,[5],inactive
same,outcome,[6],inactive
same,outcome,[7],inactive
CCOP(=O)(CN(CCO)CCO)OCC,outcome,[1],inactive
same,outcome,[2],inactive
same,outcome,[3],inactive
same,outcome,[4],inactive
same,outcome,[5],inactive
same,outcome,[6],inactive
same,outcome,[7],inactive
same,outcome,[8],inactive
CCCCCCCCc1ccc(O)cc1,outcome,[1],inactive
same,outcome,[2],inactive
same,outcome,[3],inactive
same,outcome,[4],inactive
same,outcome,[5],inactive
same,outcome,[6],inactive
same,outcome,[7],inactive
same,AC50,[8],18.9 µM (active)
same,outcome,[8],inactive
same,outcome,[9],inactive
Cl/C=C\C[N+]12CN3CN(CN(C3)C1)C2,outcome,[1],inactive
same,outcome,[2],inactive
same,outcome,[3],inactive
same,outcome,[4],inactive
same,AC50,[5],26 µM (active)
same,outcome,[6],inactive
same,outcome,[7],inactive
same,outcome,[8],inactive
O=C/C=C/c1ccccc1,outcome,[1],inactive
same,outcome,[2],inactive
same,outcome,[3],inactive
same,outcome,[4],inactive
same,outcome,[5],inactive
same,outcome,[6],inactive
same,outcome,[7],inactive
same,AC50,[8],45.5 µM (active)
same,outcome,[9],inactive
same,AC50,[10],27.8 µM (active)
CCC(=O)c1ccccc1,outcome,[1],inactive
same,outcome,[2],inactive
same,outcome,[3],inactive
same,outcome,[4],inactive
same,outcome,[5],inactive
same,outcome,[6],inactive
same,outcome,[7],inactive
same,outcome,[8],inactive
same,outcome,[9],inactive
same,outcome,[10],inactive
COP(=O)(OC)OC,outcome,[1],inactive
same,outcome,[2],inactive
same,outcome,[3],inactive
same,outcome,[4],inactive
same,outcome,[5],inactive
same,outcome,[6],inactive
same,outcome,[7],inactive
same,outcome,[8],inactive
same,outcome,[9],inactive
same,outcome,[10],inactive
COc1cccc(C=O)c1,outcome,[1],inactive
same,outcome,[2],inactive
same,outcome,[3],inactive
same,outcome,[4],inactive
same,outcome,[5],inactive
same,outcome,[6],inactive
same,AC50,[7],175 nM (active)
same,outcome,[8],inactive
same,outcome,[9],inactive
O=C(O)C(F)(F)C(F)(F)C(F)(F)C(F)(F)C(F)(F)C(F)(F)F,outcome,[1],inactive
same,outcome,[2],inactive
same,outcome,[3],inactive
same,outcome,[4],inactive
same,outcome,[5],inactive
same,outcome,[6],inactive
same,outcome,[7],inactive
same,outcome,[8],inactive
O=S(=O)(c1ccc(Cl)cc1)c1ccc(Cl)cc1,outcome,[1],inactive
same,outcome,[2],inactive
same,outcome,[3],inactive
same,outcome,[4],inactive
same,outcome,[5],inactive
same,outcome,[6],inactive
same,outcome,[7],inactive
same,AC50,[8],27.2 µM (active)
same,outcome,[9],inactive
same,outcome,[10],inactive
COC(=O)Cc1ccccc1,outcome,[1],inactive
same,outcome,[2],inactive
same,outcome,[3],inactive
same,outcome,[4],inactive
same,outcome,[5],inactive
same,outcome,[6],inactive
same,outcome,[7],inactive
same,outcome,[8],inactive
same,outcome,[9],inactive
CC(C)(c1ccc(OCC2CO2)cc1)c1ccc(OCC2CO2)cc1 (stereo not drawn),outcome,[1],inactive
same,AC50,[2],15.1 µM (active)
same,outcome,[3],inactive
same,AC50,[4],33.4 µM (active)
same,AC50,[5],49.7 µM (active)
same,AC50,[6],23.2 µM (active)
same,outcome,[7],inactive
same,AC50,[8],24.9 µM (active)
C[C@]12CCC(=O)C[C@@H]1CC[C@@H]1[C@@H]2CC[C@]2(C)[C@@H](O)CC[C@@H]12,outcome,[1],inactive
same,AC50,[2],26 µM (active) and 23 µM (active)
same,outcome,[2],inactive
same,outcome,[4],inactive
same,AC50,[5],24.6 µM (active) and 23.6 µM (active)
same,outcome,[5],inactive
same,outcome,[6],inactive
same,AC50,[7],123 µM (active) and 99.6 µM (active)
same,outcome,[7],inactive
same,AC50,[8],33 µM (active) and 17.9 µM (active) and 23.4 µM (active)
same,outcome,[8],inactive
Cc1cc(Cl)ccc1O[C@H](C)C(=O)O,outcome,[1],inactive
same,outcome,[2],inactive
same,AC50,[3],100 µM (active)
same,outcome,[4],inactive
same,outcome,[5],inactive
same,outcome,[6],inactive
same,outcome,[7],inactive
[O-][Cl+2]([O-])O,outcome,[1],inactive
same,outcome,[2],inactive
same,outcome,[3],inactive
same,outcome,[4],inactive
same,outcome,[5],inactive
same,outcome,[6],inactive
same,outcome,[7],inactive
same,outcome,[8],inactive
same,outcome,[9],inactive
